Source: the supplement of paper PMC7595190

Tests used:
Test in all cases: CellTox Green cytotoxicity fluorescence relative to DMSO vehicle (fold of vehicle RFU); higher = more cell death (loss of membrane integrity), active = 2 or more
[1] = tested on: CMK
Procedure, shortened: (§1)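 Single compounds from the Selleckchem apoptosis library were applied at final 0.01, 0.1 and 1 µM (0.1% DMSO vehicle) to MV4-11, CMK and Kasumi-1 cells seeded at 4.0 × 10^4 cells per well with CellTox Green reagent. After incubation at 37 °C, 5% CO2, fluorescence was read at 24, 48 and 72 h. Cytotoxicity, meaning loss of membrane integrity, is shown as fold of the DMSO vehicle signal.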

[2] = tested on: Kasumi-1
Procedure, shortened: as §1

[3] = tested on: MV4-11
Procedure, shortened: as §1

Measured: CellTox Green cytotoxicity fluorescence

C=CC(=O)N1CCN(C(=O)CNc2cc(I)c(Cl)cc2O)CC1 [K-Ras(G12C) inhibitor 12]
inactive: [1]; 0.01 µM, 24 h 1.01 | [1]; 0.01 µM, 48 h 0.986 | [1]; 0.01 µM, 72 h 0.963 | [1]; 0.1 µM, 24 h 0.999 | [1]; 0.1 µM, 48 h 0.997 | [1]; 0.1 µM, 72 h 0.992 | [1]; 1 µM, 24 h 0.992 | [1]; 1 µM, 48 h 1 | [1]; 1 µM, 72 h 1.02 | [2]; 0.01 µM, 24 h 0.989 | [2]; 0.01 µM, 48 h 1.01 | [2]; 0.01 µM, 72 h 1 | [2]; 0.1 µM, 24 h 1.01 | [2]; 0.1 µM, 48 h 0.982 | [2]; 0.1 µM, 72 h 0.979 | [2]; 1 µM, 24 h 0.995 | [2]; 1 µM, 48 h 0.964 | [2]; 1 µM, 72 h 0.958 | [3]; 0.01 µM, 24 h 0.959 | [3]; 0.01 µM, 48 h 0.976 | [3]; 0.01 µM, 72 h 0.971 | [3]; 0.1 µM, 24 h 0.991 | [3]; 0.1 µM, 48 h 0.991 | [3]; 0.1 µM, 72 h 1.01 | [3]; 1 µM, 24 h 0.993 | [3]; 1 µM, 48 h 0.996 | [3]; 1 µM, 72 h 1.03

CN(C)CCCCC(=O)Nc1ccc(NC(=S)NC(=O)c2ccc(C(C)(C)C)cc2)cc1 [Tenovin-6]
inactive: [1]; 0.01 µM, 24 h 0.978 | [1]; 0.01 µM, 48 h 0.97 | [1]; 0.01 µM, 72 h 0.94 | [1]; 0.1 µM, 24 h 1 | [1]; 0.1 µM, 48 h 0.991 | [1]; 0.1 µM, 72 h 0.973 | [1]; 1 µM, 24 h 1.01 | [1]; 1 µM, 48 h 1.03 | [1]; 1 µM, 72 h 0.875 | [2]; 0.01 µM, 24 h 0.99 | [2]; 0.01 µM, 48 h 0.965 | [2]; 0.01 µM, 72 h 0.966 | [2]; 0.1 µM, 24 h 0.947 | [2]; 0.1 µM, 48 h 0.912 | [2]; 0.1 µM, 72 h 0.879 | [2]; 1 µM, 24 h 0.958 | [2]; 1 µM, 48 h 1 | [2]; 1 µM, 72 h 1.01 | [3]; 0.01 µM, 24 h 1 | [3]; 0.01 µM, 48 h 0.993 | [3]; 0.01 µM, 72 h 0.989 | [3]; 0.1 µM, 24 h 0.986 | [3]; 0.1 µM, 48 h 0.964 | [3]; 0.1 µM, 72 h 0.952 | [3]; 1 µM, 24 h 1.02 | [3]; 1 µM, 48 h 1.02 | [3]; 1 µM, 72 h 1.05

Cc1nc(Nc2ncc(C(=O)Nc3c(C)cccc3Cl)s2)cc(N2CCN(CCO)CC2)n1 [Dasatinib Monohydrate]
inactive: [1]; 0.01 µM, 24 h 1.01 | [1]; 0.01 µM, 48 h 1.02 | [1]; 0.01 µM, 72 h 1.07 | [1]; 0.1 µM, 24 h 1.02 | [1]; 0.1 µM, 48 h 1.04 | [1]; 0.1 µM, 72 h 0.987 | [1]; 1 µM, 24 h 1 | [1]; 1 µM, 48 h 1.05 | [1]; 1 µM, 72 h 1.09 | [2]; 0.01 µM, 24 h 1.03 | [2]; 0.01 µM, 48 h 1.09 | [2]; 0.01 µM, 72 h 1.13 | [2]; 0.1 µM, 24 h 1.02 | [2]; 0.1 µM, 48 h 1.15 | [2]; 0.1 µM, 72 h 1.23 | [2]; 1 µM, 24 h 0.928 | [2]; 1 µM, 48 h 1.13 | [2]; 1 µM, 72 h 1.24 | [3]; 0.01 µM, 24 h 1 | [3]; 0.01 µM, 48 h 0.989 | [3]; 0.01 µM, 72 h 0.978 | [3]; 0.1 µM, 24 h 0.993 | [3]; 0.1 µM, 48 h 0.983 | [3]; 0.1 µM, 72 h 0.97 | [3]; 1 µM, 24 h 1.02 | [3]; 1 µM, 48 h 1.01 | [3]; 1 µM, 72 h 1.01

CC(=O)O/N=C1/C(c2c(O)[nH]c3cc(Br)ccc23)=Nc2ccccc21 [BIO-acetoxime]
inactive: [1]; 0.01 µM, 24 h 1.02 | [1]; 0.01 µM, 48 h 0.999 | [1]; 0.01 µM, 72 h 0.97 | [1]; 0.1 µM, 24 h 0.981 | [1]; 0.1 µM, 48 h 0.97 | [1]; 0.1 µM, 72 h 0.981 | [1]; 1 µM, 24 h 0.973 | [1]; 1 µM, 48 h 0.945 | [1]; 1 µM, 72 h 1.12 | [2]; 0.01 µM, 24 h 1.05 | [2]; 0.01 µM, 48 h 1.05 | [2]; 0.01 µM, 72 h 1.04 | [2]; 0.1 µM, 24 h 1.02 | [2]; 0.1 µM, 48 h 1.04 | [2]; 0.1 µM, 72 h 1.04 | [2]; 1 µM, 24 h 0.974 | [2]; 1 µM, 48 h 1.07 | [2]; 1 µM, 72 h 1.11 | [3]; 0.01 µM, 24 h 1.7 | [3]; 0.01 µM, 48 h 1.57 | [3]; 0.01 µM, 72 h 1.56 | [3]; 0.1 µM, 24 h 1.03 | [3]; 0.1 µM, 48 h 1.11 | [3]; 0.1 µM, 72 h 1.17 | [3]; 1 µM, 24 h 1.02 | [3]; 1 µM, 48 h 1.2 | [3]; 1 µM, 72 h 1.36

CCO[C@@H]1OC(=O)C[C@@H]1NC(=O)[C@@H]1CCCN1C(=O)[C@@H](NC(=O)c1ccc(N)c(Cl)c1)C(C)(C)C
inactive: [1]; 0.01 µM, 24 h 0.989 | [1]; 0.01 µM, 48 h 0.988 | [1]; 0.01 µM, 72 h 1 | [1]; 0.1 µM, 24 h 0.971 | [1]; 0.1 µM, 48 h 0.981 | [1]; 0.1 µM, 72 h 0.995 | [1]; 1 µM, 24 h 0.96 | [1]; 1 µM, 48 h 0.975 | [1]; 1 µM, 72 h 1.03 | [2]; 0.01 µM, 24 h 0.954 | [2]; 0.01 µM, 48 h 0.953 | [2]; 0.01 µM, 72 h 0.948 | [2]; 0.1 µM, 24 h 0.98 | [2]; 0.1 µM, 48 h 0.961 | [2]; 0.1 µM, 72 h 0.948 | [2]; 1 µM, 24 h 0.997 | [2]; 1 µM, 48 h 1.02 | [2]; 1 µM, 72 h 1.03 | [3]; 0.01 µM, 24 h 0.972 | [3]; 0.01 µM, 48 h 0.981 | [3]; 0.01 µM, 72 h 0.987 | [3]; 0.1 µM, 24 h 0.995 | [3]; 0.1 µM, 48 h 0.989 | [3]; 0.1 µM, 72 h 0.996 | [3]; 1 µM, 24 h 1 | [3]; 1 µM, 48 h 1 | [3]; 1 µM, 72 h 1.01

CNC(=O)c1ccccc1Nc1cc(Nc2ccc(N3CCOCC3)cc2OC)ncc1C(F)(F)F
inactive: [1]; 0.01 µM, 24 h 0.924 | [1]; 0.01 µM, 48 h 0.935 | [1]; 0.01 µM, 72 h 0.912 | [1]; 0.1 µM, 24 h 0.928 | [1]; 0.1 µM, 48 h 0.933 | [1]; 0.1 µM, 72 h 0.917 | [1]; 1 µM, 24 h 0.946 | [1]; 1 µM, 48 h 1.02 | [1]; 1 µM, 72 h 0.957 | [2]; 0.01 µM, 24 h 0.924 | [2]; 0.01 µM, 48 h 0.952 | [2]; 0.01 µM, 72 h 0.976 | [2]; 0.1 µM, 24 h 0.976 | [2]; 0.1 µM, 48 h 0.988 | [2]; 0.1 µM, 72 h 0.96 | [2]; 1 µM, 24 h 0.928 | [2]; 1 µM, 48 h 1.03 | [2]; 1 µM, 72 h 1.08 | [3]; 0.01 µM, 24 h 0.941 | [3]; 0.01 µM, 48 h 0.941 | [3]; 0.01 µM, 72 h 0.949 | [3]; 0.1 µM, 24 h 0.936 | [3]; 0.1 µM, 48 h 0.967 | [3]; 0.1 µM, 72 h 0.972 | [3]; 1 µM, 24 h 0.979 | [3]; 1 µM, 48 h 1.18 | [3]; 1 µM, 72 h 1.39

NS(=O)(=O)C#Cc1ccccc1 [Pifithrin-m]
inactive: [1]; 0.01 µM, 24 h 0.969 | [1]; 0.01 µM, 48 h 0.96 | [1]; 0.01 µM, 72 h 0.939 | [1]; 0.1 µM, 24 h 1.01 | [1]; 0.1 µM, 48 h 1 | [1]; 0.1 µM, 72 h 0.998 | [1]; 1 µM, 24 h 1 | [1]; 1 µM, 48 h 1.04 | [1]; 1 µM, 72 h 0.96 | [2]; 0.01 µM, 24 h 0.994 | [2]; 0.01 µM, 48 h 0.986 | [2]; 0.01 µM, 72 h 0.979 | [2]; 0.1 µM, 24 h 1 | [2]; 0.1 µM, 48 h 0.98 | [2]; 0.1 µM, 72 h 0.98 | [2]; 1 µM, 24 h 0.987 | [2]; 1 µM, 48 h 0.985 | [2]; 1 µM, 72 h 0.983 | [3]; 0.01 µM, 24 h 0.989 | [3]; 0.01 µM, 48 h 1 | [3]; 0.01 µM, 72 h 1 | [3]; 0.1 µM, 24 h 0.994 | [3]; 0.1 µM, 48 h 0.987 | [3]; 0.1 µM, 72 h 0.979 | [3]; 1 µM, 24 h 1.02 | [3]; 1 µM, 48 h 1.02 | [3]; 1 µM, 72 h 1.03
